Assay outcomes (PubChem)
Compounds with a hit are over-represented: about 1.2% of the library has one in this group of screens.
GRK2 inh: human GRK2 inhibition via aptamer displacement; P25098; bead flow cytometry, FAM-aptamer displacement from GRK2; inhibition of aptamer binding, % at 10 µM; 0.59% of 330,000 active; AID 488847;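 active = inhibition of aptamer binding above 40%, roughly 3 SD of noise, on plates passing a quality check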;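 also: median bead fluorescence of bound FAM aptamer so fluorescent compounds give negative values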
Platelet DG rel: platelet dense granule release activity; AID 1663; human platelet-rich plasma, SFLLRN dense granule ATP release, luminescence; inhibition, %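 (compounds screened at 7.5 µM in platelet-rich plasma)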; 0.22% of 300,000 active;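 active = mean replicate score, as percent of positive control, at or above 50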
beta cell repl: inducers of beta-cell replication in MIN6 cells. MIN6 cells proliferation, ATPlite luminescence, 48 h; cells starved in 0.2% serum; 100% = growth in 10% serum. proliferation, % at 10 µM. 0.29% of 330,000 active. AID 2380;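 active = compounds whose signal lies at least 3.5 SD above the mean of all wells on their plate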;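 also: 0% = DMSO-treated cells in low-serum medium and 100% = 10% serum control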
NTR1 agonist: agonists of human neurotensin receptor NTR1 | P30989 | NTR1-U2OS beta-arrestin-GFP spot imaging, agonist mode | activation, % at 20 µM | 0.17% of 330,000 active | AID 493036;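 active = activation at or above 40% of the spot to cytoplasm intensity ratio, with at least 20 cells analyzed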;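 also: 0% = DMSO without peptide and 100% = 100 nM NTR1 peptide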
GRK2 CP1: human GRK2 inhibition confirmation, cherry pick 1 | shares compounds with GRK2 inh | bead-bound GRK2, FAM-aptamer displacement, flow cytometry | aptamer displacement, % at 10 µM | 4% of 2,000 active;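 active = aptamer displacement above 40%, near three times the noise of non-fluorescent compounds, on plates passing quality checks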;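 also: negative values mostly reflect intrinsic compound fluorescence rather than true enhancement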
Aptamer quench 1: fluorescent aptamer quenching in GRK2 counter-screen dose response | shares compounds with GRK2 inh | Fluorescent RNA aptamer beads, flow cytometry; active compounds read high | fluorescence change (kMESF span), kMESF (concentration not given with the values) | 110 tested, under 10 active | AID 504521;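 active = compounds whose bead fluorescence drops by more than 37 kMESF across the dose range, marking them as dye quenchers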
FAM quench CP1: counter-screen for GRK2 aptamer inhibitors: fluorescent aptamer quenchers; Carboxyfluorescein RNA aptamer on beads, flow cytometry quenching; active compounds read low; shares compounds with GRK2 inh; 2,000 tested, under 10 active; fluorescence response (% of DMSO), % at 10 µM; AID 504580;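 active = compounds that quench the bead-bound fluorescent RNA probe, cutting fluorescence to under half of the solvent control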;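 also: counterscreen run without GRK2 so only probe quenching by compound is measured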
GRK2 confirm 2: confirmation of human GRK2 inhibitors binding RNA aptamer site | shares compounds with GRK2 inh | bead-bound GRK2, FAM-aptamer displacement, flow cytometry | inhibition of aptamer binding, % at 10 µM | 360 tested, under 10 active | AID 504782;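 active = inhibition of aptamer binding above 40%, about triple the noise seen with nonglowing compounds, on plates passing quality control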;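 also: negative values mostly come from compounds that fluoresce themselves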
FAM quench SP: quenches fluorescent RNA aptamer, GRK2 hit artifact | fluorescence response vs DMSO, % at 10 µM | AID 588494 | 360 tested, under 10 active | shares compounds with GRK2 inh | carboxyfluorescein RNA aptamer beads, flow cytometry quenching; active compounds read low;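 active = response vs DMSO under 50%, meaning signal dropped by over half, treated as fluorescence quencher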;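 also: labelled aptamer on streptavidin beads without GRK2 as a quench counter-screen; 100% = bead fluorescence of DMSO wells and lower means quenching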
Numbers without * were called inactive; ? = inconclusive; nt = not tested or not shown.

SMILES	GRK2 inh	Platelet DG rel	beta cell repl	NTR1 agonist	GRK2 CP1	FAM quench CP1	others
CC(Oc1ccccc1F)C(=O)NNC(=O)c1ccc(F)c(S(=O)(=O)N2CCOCC2)c1 (configuration not stated)	0	4	1	0	nt	nt
CCCCCC(=O)N1CC2(CC(c3cccc(NC(=O)CC(c4ccccc4)c4ccccc4)c3)=NO2)C[C@@H]1C(N)=O (some centres not stated)	0	3	-9	11	nt	nt	GRK2 confirm 2=-19;FAM quench SP=96
Cc1cccc(C)c1NC(=O)CNC(=O)c1c(-c2ccccc2)noc1C	5	nt	-1	1	nt	nt
COC(=O)c1sc2ncn(N)c(=O)c2c1C	42*	-2	-2	1	1	97
NC(=O)COC(=O)CCCSc1nc2ccccc2s1	51*	-13	-1	-1	1	97
O=c1[nH]nc(Cc2ccc([N+](=O)[O-])cc2)c2ccccc12	86*	1	-3	0	12	98
O=C(CSc1cn(CCNC(=O)c2cccs2)c2ccccc12)NC1CCCC1	0	0	1	-1	nt	nt	GRK2 confirm 2=0;FAM quench SP=106
CC(Oc1cccc(Cl)c1)C(=O)Nc1cc(Cl)ccc1N1CCOCC1 (configuration not stated)	2	-3	-7	7	nt	nt
COc1cccc(C(=O)Nc2cc(C)nn2-c2ccccc2)c1OC	1	-4	-1	1	nt	nt
C#CCOC(=O)c1ccccc1C(=O)n1nnc2ccccc21	0	-2	-1	2	nt	nt
Cc1coc2c(C)c3oc(=O)c(CCC(=O)NCCCN4CCOCC4)c(C)c3cc12	0	1	-3	6	-1	97
C=CCn1c(N)cc(=O)nc1SCC(=O)N1CCN(c2ccc(F)cc2)CC1	56*	-1	-3	-1	-5	104
COc1ccc(C(=O)NCc2ccc3c(c2)cc(C)n3C)cc1	1	?	0	0	nt	nt
C/C(=N\NC(=O)c1cccc(F)c1)c1ccc(NC(=O)Cc2ccccc2)cc1	0	nt	0	0	nt	nt
COc1ccc(OC)c(NC(=O)CSc2nc3c(c(=O)n(C)c(=O)n3C)n2C)c1	74*	-15	0	2	-3	93
COc1ccc(CCNC(=O)C/C(C)=N/NC(=O)c2cnccn2)cc1	1	2	-3	1	nt	nt
Cc1cccn2c(=O)nc(SCC(=O)NCc3ccc4c(c3)OCO4)nc12	4	-8	1	1	nt	nt
Cc1cccc(NC(=O)c2cc3cc([N+](=O)[O-])ccc3s2)n1	5	-7	0	2	nt	nt
CC(C(=O)OCC(=O)N1CCN(c2ccccc2)CC1)N1C(=O)c2ccccc2C1=O (configuration not stated)	3	nt	-1	2	-1	100
COc1ccc(Cl)cc1C(=O)NNC(=S)NC(=O)c1cc(-c2ccccc2)nc2ccccc12	43*	-5	0	1	-2	109
CC1CC(C)CN(C(=O)c2cn(C)c3ccc(S(=O)(=O)N(C)C)cc3c2=O)C1 (configuration not stated)	86*	-1	-3	-1	1	103
COc1ccc(-n2nc(C(=O)NCc3ccco3)c3c4ccccc4n(C)c3c2=O)cc1	4	4	1	4	nt	nt
CCN1CCSc2ccc(C(=O)NCc3cc(Br)ccc3OC)cc21	3	2	-4	2	nt	nt
O=C(NCC1CCCO1)c1cn(Cc2ccccc2)nc1-c1ccc(Cl)cc1 (configuration not stated)	45*	nt	-1	-2	1	98
CC1(C)CC(=O)C2=C(C1)NC(=O)NC2c1ccccc1 (configuration not stated)	47*	3	-3	-1	-2	102
CC(C)[C@H](NS(=O)(=O)c1cccc(Cl)c1)C(=O)OCC(=O)NC(=O)CN1CCCC1=O	45*	nt	-5	-3	39	100
CCCC(=O)Nc1ccc2c(c1)nc(CCNC(=O)c1ccccc1)n2C	0	10	-2	-1	1	97
Cc1ccccc1NC(=S)NCc1ccccc1	0	-12	-2	0	nt	nt
NC(=O)C1CCN(C(=O)C2CC(=O)N(Cc3ccccc3)C2)CC1 (configuration not stated)	7	nt	-1	-1	nt	nt
